Bioassay records from PubChem.
TDP1 cell noCPT – qHTS for Inhibitors of human tyrosyl-DNA phosphodiesterase 1 (TDP1): qHTS in cells in absence of CPT. Potency, µM (titrated, usually from 46.2 µM), for inactives: at the top dose activity change, negative = growth inhibition, usual class: inhibitors. 420,000 tested, 15% active. AID 686978, 2013. DT40 Tdp1-/- hTDP1 cells, no CPT, ATP luminescence, 48 h; further: nearly all actives have a fitted effect of over 55% in size
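A cellular qHTS used chicken DT40 cells lacking endogenous Tdp1 but carrying stably transfected human TDP1. Compounds were applied without camptothecin, and cell growth kinetics were judged by ATP-dependent luminescence after ≥48 hr.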
TDP1 cell CPT – growth inhibition of DT40 Tdp1-/-;hTDP1 cells with camptothecin (screen for TDP1 inhibitors) | AID 686979 | Potency, µM (series often up to 46.2 µM), inactives show top-dose activity change, negative = growth inhibition, actives largely listed as inhibitors | chicken DT40 Tdp1-/-;hTDP1 cells + 20 nM CPT, ATP luminescence, 48 h | 420,000 tested, 12% active; further: nearly all actives have a fitted effect of over 55% in size
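Chicken DT40 Tdp1-/- cells complemented with human TDP1, 400 cells/well, exposed to compounds plus 20 nM camptothecin for at least 48 h at 37 C; viability read as ATP content by CellTiter-Glo luminescence.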
ELG1 DNA repair – inhibitors of ELG1-dependent DNA repair in HEK293T cells | HEK293T ELG1-luciferase reporter, luminescence, 16 h; DNA damage induced by 5-fluorouridine | Potency, µM (highest dose often 46.1 µM), without a hit: at the highest dose activity change, negative = inhibition, most hits filed as inhibitors | 330,000 tested, 2.3% active | AID 504467; further: nearly all actives have a fitted effect of over 55% in size
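5-Fluorouridine DNA damage + compound/DMSO, 2,000 cells/well, 16 h, 37 °C/5% CO2. ONE-Glo, 30 min RT, luminescence. Readout = decrease in reporter signal.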
ALOX12 inh – ALOX12 (human) lipoxygenase inhibition; P18054; purified 12hLO, xylenol orange hydroperoxide absorbance; Potency, µM (highest dose often 108 µM), for inactives: at the top dose activity change, negative = inhibition, most hits filed as inhibitors; 580,000 tested, 1.1% active
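Hydroperoxide product was detected by ferrous iron/xylenol orange as the 573 to 405 nm absorbance ratio. Arachidonic acid at 40 uM (final) was turned over for 30 min at room temperature by 150 nM human 12hLO, pH 7.0 Hepes buffer, after 15 min compound preincubation.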
Gal4-VP16 FLuc – counter-screen for ROR gamma inhibitors: Gal4-VP16 reporter; Potency, µM (titrated, usually from 53.6 µM), inactives show at the top dose activity, negative = inhibition, actives largely listed as inhibitors; 310,000 tested, 3.5% active; AID 2546; Drosophila S2 Gal4-VP16 UAS-luciferase, luminescence, 20 h;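 further: Gal4-VP16 expression switched on by copper sulfate through the metallothionein promoter; nearly all actives have a fitted effect of over 50% in size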
RORgamma inh – blocks mouse ROR gamma transcriptional activity. P51450. Drosophila S2 Gal4-RORgamma UAS-luciferase reporter, 20 h. Potency, µM (highest dose often 53.6 µM), for inactives: at the highest dose activity change, negative = inhibition, actives largely listed as inhibitors. 310,000 tested, 5.4% active. AID 2551; further: nearly all actives have a fitted effect of over 60% in size
Target sequence (P51450 whole entry, looked up, the tested form may be a part): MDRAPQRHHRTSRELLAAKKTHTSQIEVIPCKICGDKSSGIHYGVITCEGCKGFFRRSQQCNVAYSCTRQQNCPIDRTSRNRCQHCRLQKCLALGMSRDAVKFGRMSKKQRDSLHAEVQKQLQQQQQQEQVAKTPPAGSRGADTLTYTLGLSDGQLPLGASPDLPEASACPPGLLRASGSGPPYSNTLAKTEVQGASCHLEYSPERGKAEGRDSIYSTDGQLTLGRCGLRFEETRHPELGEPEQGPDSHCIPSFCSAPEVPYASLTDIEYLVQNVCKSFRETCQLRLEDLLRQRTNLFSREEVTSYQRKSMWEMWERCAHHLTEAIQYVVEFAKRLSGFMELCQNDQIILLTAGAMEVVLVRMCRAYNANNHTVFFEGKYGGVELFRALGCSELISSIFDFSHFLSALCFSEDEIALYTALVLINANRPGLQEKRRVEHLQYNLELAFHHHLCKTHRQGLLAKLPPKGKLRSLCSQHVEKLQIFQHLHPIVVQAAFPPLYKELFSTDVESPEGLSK
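Luminescence from a UAS-regulated Photinus luciferase reporter in stably transfected Drosophila Schneider cells is measured; decreased signal marks ROR gamma inhibition. Fusion expression is induced by 700 uM copper sulfate for 20 hr.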
Active calls of the source: *; ? = inconclusive; . = no result given; [ ] = remark or other dose. This is a sample that favours compounds with a hit; in the whole collection about 15% have one here. The call rests on the fitted dose curve; in most records, active means well fitted curve in the direction sought with a large enough effect; inconclusive means small, poorly fitted or top-dose-only effect, or another doubt; inactive means no such curve, though single readings can be large; an effect the other way counts as inactive or inconclusive. On the % scale 0 is the no-effect control and ±100 the full control effect; potency means the concentration at half of the fitted maximal effect.

SMILES	TDP1 cell noCPT	TDP1 cell CPT	ELG1 DNA repair	ALOX12 inh	Gal4-VP16 FLuc	RORgamma inh
CCOc1c(Br)cc(C(=O)Nc2ncccc2C)cc1OC	.	.	.	12%	.	.
CCc1cccc(NC(=O)C2CCCN(S(=O)(=O)c3cccnc3)C2)c1 (configuration not stated)	15µM*	?	-4%	11%	-2%	3%
COc1cc(C2C3=C(CCCC3=O)OC3=C2C(=O)CCC3)ccc1OCc1cccc(F)c1	.	.	.	7%	.	.
C/C(=N\NC(=O)C(O)(c1ccccc1)c1ccccc1)c1ccc(C)o1	18µM*	?	-13%	1%	-16%	-25%
CCOc1cc(-c2n[nH]c(=S)n2Cc2ccccc2)ccc1OC(F)F	-22%	-10%	7%	?	.	.
Cc1ncc(CO)c(CN2CCC3(Cc4ccccc4CNC3=O)C2)c1O (configuration not stated)	.	.	.	6%[6.33 µM]	.	.
Cc1cccc(Cn2cc(C(=O)Nc3ccc(F)c(C(F)(F)F)c3)ccc2=O)c1	15µM*	23µM*	.	-4%	.	.
O=c1[nH]c(NNC(=S)NCc2ccccc2)nc2c1C1(CCCCC1)Cc1ccccc1-2	-10%	?	-3%	35µM*	2.8µM*	2.5µM*
CNC(=O)[C@@H]1CN(C(=O)c2ccc(C)c(F)c2)C[C@H]1COC	.	.	.	-3%	.	.
O=C(c1ccccc1)C1CCN(C(=O)C2CCC(=O)N(Cc3cccc(F)c3)C2)CC1 (configuration not stated)	-14%	?	4%	0%	1%	1%
Cc1ccc([S+](=O)([O-])N2CCC(N3CCCCCC3=O)CC2)cc1	.	.	.	13%	.	.
Cc1cc([N+](=O)[O-])ccc1-c1ccc(/C=N/NC(=O)c2ccc(Br)o2)o1	?	?	-12%	-17%	7.9µM*	7.1µM*
O=C(Nc1c2c(nn1-c1ccc(Cl)cc1)CS(=O)(=O)C2)c1cccc(F)c1	18µM*	21µM*	.	?	.	.
N#C/C(=C(/O)COC(=O)Cc1c[nH]c2ccccc12)c1nc2ccccc2[nH]1	-16%	-18%	1%	-1%	?	10µM*
CCOC(=O)c1cc(-c2ccc(F)cc2)n(CCC(=O)NC2CCCCC2)c1C	15µM*	15µM*	.	-25%	.	.
Cc1ccc(-c2nc(-c3ccncc3)no2)cc1Cl	-4%	7%	?	1%	-2%	-25%
Cc1cccc(OCC(=O)NCC(=O)N/N=C/c2ccc(O)cc2O)c1	5.8µM*	16µM*	?	-5%	-13%	?
CC(C)(C)C1CCc2onc(C(=O)Nc3cnn(Cc4ccc(F)cc4)c3)c2C1 (configuration not stated)	-26%	?	-5%	-5%	16µM*	?
Cc1ccccc1C1CC(c2ccc(F)cc2)Nc2nc(N)nn21 (configuration not stated)	?	21µM*	?	486%	-16%	-12%
COc1ccc2c(c1)CCc1c(C(=O)Nc3c(C)nn(Cc4ccc(Cl)cc4)c3C)noc1-2	21µM*	21µM*	.	?	.	.
CC(NC(=O)c1cc(-c2cccs2)nc2ccccc12)C(C)(C)C (configuration not stated)	.	.	.	-38%	.	.
COc1ccc(N=C2S/C(=C\c3ccc(N4CCOCC4)o3)C(=O)N2CCc2c[nH]c3ccccc23)cc1	.	.	?	.	5µM*	6.3µM*
CCCCCC(=O)N1CCCC(c2nc(-c3ccc(OC)cc3)no2)C1 (configuration not stated)	23µM*	?	?	0%	-6%	5%
Cn1c(SCC(=O)N/N=C/C=C/c2ccccc2[N+](=O)[O-])nc2ccccc21	-48%	-5%	-19%	3%	?	-13%
